We go through 39 compounds from the supplement of paper PMC7156485.

Molecules are shown by their SMILES. ± gives the standard deviation of the averaged measurements.
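Note: TDF denotes transformed human dermal fibroblasts of mesenchymal origin.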

The subject of the experiment is HCC1569. Kind of experiment: cell number relative to DMSO (% of DMSO); higher = more cells (less growth inhibition / toxicity). To be noted: concentration: 10 µM; 24 h. A digest of the protocol: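 After 24 h at 37 °C with compounds at 10 µM, in triplicate, HCC1569 and TDF cells were fixed with 3.7% formaldehyde. Immunostaining used a rabbit anti-H1.0 antibody and an AlexaFluor 647 secondary, with DAPI, and six fields per well were imaged at ×10. H1.0 nuclear intensity or cell number is presented as percent of the plate control, from the median of replicates, with HCC1569 values smoothed for positional effects.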
As for `CCC(CO)NC(=O)C1C=C2c3cccc4c3c(cn4C)CC2N(C)C1.O=C(O)C=CC(=O)O` (centres undefined) [Methysergide maleate], the cell number was found to be 101 ± 2.7.
`COc1cc2c3cc1Oc1c(OO)c(OC)cc4c1C(Cc1ccc(cc1)Oc1cc(ccc1O)CC3N(C)CC2)N(C)CC4.O=S(=O)(O)O` (centres undefined) [Oxyacanthine sulfate] yielded a cell number of 55.6.
The figure for `CNCCc1c[nH]c2ccc(O)cc12.O=C(O)C(=O)O` [N-omega-Methyl-5-hydroxytryptamine oxalate salt] is 101; for `CC1CC(C)C(=O)C(C(O)CC2CC(=O)NC(=O)C2)C1` (centres undefined) [Cycloheximide] it is 64.3.
The figure for `CCN(C)C(=O)Oc1cccc([C@H](C)N(C)C)c1.O=C(O)C(O)C(O)C(=O)O` is 98.4; for `CCCN(CCC)C1CCc2c(F)ccc(O)c2C1.Cl` (stereo not drawn) [S(-)-UH-301 hydrochloride] it is 102.
The figure for `COc1cc(C(=O)OC2CC3CCC(C2)N3C)ccc1O` (centres undefined) [Fillalbin] is 101; for `OCC1CCCN2CCCCC12` (centres undefined) [Lupinine] it is 109; for `C[N+]1(C)CCc2cc3c(cc2C1C1OC(=O)c2c1ccc1c2OCO1)OCO3.[Br-]` (single isomer, unassigned; (-)) [(-)-Bicuculline methbromide, 1(S), 9(R)] it is 101.
`CN1C2CCC1CC(OC(=O)C(CO)c1ccccc1)C2` (centres undefined) [Hyoscyamine] gave a cell number of 102.
The figure for `COc1cc(C2c3cc4c(cc3C(O)C3COC(=O)C23)OCO4)cc(OC)c1OC` (centres undefined) [Picropodophyllin] is 58.3.
The figure for `CN1C2CCCC1CC(=O)C2.Cl` is 98.6.
Turning to `CCCCCCCCCCCCCCC(Br)C(=O)O` (centres undefined) [2-bromohexadecanoic acid], the cell number was 109.
To `COc1ccc2c(c1OC)C(=O)OC2C1c2cc3c(cc2CCN1C)OCO3` (centres undefined) belongs 107; to `C=CCN1CCC23c4c5ccc(O)c4OC2C(=O)CCC3(O)C1C5.Cl` (centres undefined) [Naloxone hydrochloride], 104; to `NC(=S)NN=Cc1coc2ccccc2c1=O.[Cl][Cu][Cl]`, 96.2.
To `NCCN(CCN)N(O)N=O` [1,1-bis(2-aminoethyl)-2-hydroxy-3-oxotriazane] belongs 99.5.
`CN(C)C(=O)Oc1ccc[n+](C)c1.[Br-]` [Pyridostigmine bromide] displayed a cell number of 103.
To `Cl.N[C@@H](CCl)C(=O)O` [beta-Chloro-L-alanine hydrochloride] belongs 101; to `Cc1ccc(S(=O)(=O)NC(CCCCN)C(=O)CCl)cc1.Cl` [Na-p-Tosyl-L-lysine chloromethyl ketone hydrochloride], 98.8.
The compound `CCCCc1ccc(C(=O)O)nc1` [Fusaric acid] returned a cell number of 105.
In turn, `Br.C=CCN1CCc2cccc3c2C1Cc1ccc(O)c(O)c1-3` (stereo not drawn) [R(-)-N-Allylnorapomorphine hydrobromide] registered a cell number of 84.8.
To `Cc1cc(O)c2c(=O)c3c(O)cc(O)c4c5c(O)cc(O)c6c(=O)c7c(O)cc(C)c8c1c2c(c34)c(c78)c65` [Hypericin] belongs 103 ± 2.1; to `Cl.O=C(OC1CCN(CCCl)CC1)C(c1ccccc1)c1ccccc1` [4-Diphenylacetoxy-N-(2-chloroethyl)piperidine hydrochloride], 98.2; to `CC(N)C(=O)OC(C)(C)Cc1ccc(Cl)cc1.Cl` (centres undefined) [Alaproclate hydrochloride], 102.
The figure for `CC1CCC2C(C)C3C(CC4C5CCC6CC(O)CCC6(C)C5CCC43C)N2C1` (centres undefined) [Demissidine] is 97.9; for `Cl.O=C(N[C@H]1CN2CCC1CC2)c1c[nH]c2ccsc2c1=O` it is 106.
To `C#C[C@]1(O)CC[C@H]2[C@@H]3CC[C@H]4Cc5nc6nc7ccccc7n6cc5C[C@]4(C)[C@H]3CC[C@@]21C` belongs 74.8.
In turn, `CN1CC(C(=O)NC2(C)OC3(O)C4CCCN4C(=O)C(Cc4ccccc4)N3C2=O)CC2c3cccc4[nH]cc(c34)CC21.CS(=O)(=O)O` (centres undefined) [Dihydroergotamine mesylate] gave a cell number of 98.8.
The figure for `O=[N+]([O-])c1cc(O)c(O)c([N+](=O)[O-])c1` [3,5-Dinitrocatechol] is 98.6; for `CCCN1CCCC(c2cccc(C#N)c2)C1.Cl` (stereo not drawn) [S(-)-DS 121 hydrochloride] it is 100; for `CCC1(C2=NCCN2)Cc2ccccc2O1.Cl` (centres undefined) [Efaroxan hydrochloride] it is 103.
Compound `O=P1(NCCCl)OCCCN1CCCl` (centres undefined) [Ifosfamide] had a cell number of 103.
To `CC(=O)OC1C2C(OC(=O)Cc3ccccc3)C(C)CC2(OC(C)=O)C(=O)C(C)=CC2C(CCC13CO3)C2(C)C` (centres undefined) [Euphorbiasteroid] belongs 102; to `CN1CC(C(=O)NC2(C)OC3(O)C4CCCN4C(=O)C(Cc4ccccc4)N3C2=O)CC2c3cccc4[nH]cc(c34)CC21.CS(=O)(=O)O` (centres undefined) [Dihydroergotamine methanesulfonate], 102.
The figure for `Cl.Cl.Clc1ccc(N2CC3CCC(C2)N3)nn1` is 103; for `C[N+]1(C)C2CCC1CC(OC(=O)C(CO)c1ccccc1)C2.[Br-]` (centres undefined) [Atropine methyl bromide] it is 102; for `O=C(O)C(=O)c1cn(Cc2ccccc2)c2ccc(-c3ccc(OC(F)(F)F)cc3)cc12` it is 99.9.
To `CCCCCC=CCC=CCC=CCC=CCCCC(=O)NCCO` [Anandamide (20:4, n-6)] belongs 103.
